# Laboratory results as given in PubChem BioAssay AID1851 (National Center for Advancing Translational Sciences (NCATS), 2009).
# Among all 16,000 compounds or so, about 5,100 (32%) were called active. Another 25% or so got no clear call; they are omitted. Some of the results follow. Unmarked numbers belong to inactive results. Calls come from the whole dose curve; as a rule, active = well fitted curve in the direction sought with a large enough effect; inconclusive = small, poorly fitted or top-dose-only effect, or effect the other way; inactive = no such curve, though single readings can be large or run the other way.
# Molecular target: Cytochrome P450 3A4 (Homo sapiens) (UniProt P08684)
# Sequence (P08684 whole entry, looked up): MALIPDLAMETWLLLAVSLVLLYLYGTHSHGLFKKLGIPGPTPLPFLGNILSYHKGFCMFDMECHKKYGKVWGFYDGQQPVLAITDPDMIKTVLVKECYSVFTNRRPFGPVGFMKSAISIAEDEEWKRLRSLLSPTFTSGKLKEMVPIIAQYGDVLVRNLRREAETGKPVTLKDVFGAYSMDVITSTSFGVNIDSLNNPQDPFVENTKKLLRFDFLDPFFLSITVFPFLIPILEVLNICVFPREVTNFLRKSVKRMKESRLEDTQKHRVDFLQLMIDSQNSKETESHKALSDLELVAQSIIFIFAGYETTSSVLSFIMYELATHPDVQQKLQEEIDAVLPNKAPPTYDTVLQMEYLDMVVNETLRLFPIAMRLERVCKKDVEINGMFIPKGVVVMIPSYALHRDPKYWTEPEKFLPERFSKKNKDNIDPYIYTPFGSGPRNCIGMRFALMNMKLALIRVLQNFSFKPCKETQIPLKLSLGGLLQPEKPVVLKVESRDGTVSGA
# Test: Cytochrome panel assay with activity outcomes
# Conditions: recombinant CYP, pro-luciferin dealkylation, luminescence, p450-cyp3a4; series mostly up to 57.1 µM; activity, negative = inhibition: at the top concentration
# % is set by controls: 0 for no effect and ±100 for the full control effect.
SMILES,"activity, negative = inhibition",AC50
Cc1ccc(C(=O)c2cn(-c3ccc(F)c(Cl)c3)nn2)cc1,-1.47%,
c1ccc(CNc2nc(-c3ccoc3)nc3ccccc23)cc1,,12.6 µM (active)
CC(C)=CC(=O)Nc1nnc(C(C)C)s1,15.7% [at 2.29 µM],
CN(C)S(=O)(=O)c1ccc(NC(=O)COC(=O)c2ccccn2)cc1,-17.6%,
CC(C)NC(=O)N1CCCC2(CCN(C(=O)c3cc(C(F)(F)F)cc(C(F)(F)F)c3)CC2)C1,,25.1 µM (active)
COc1ccc(-n2c(=O)c(-c3ccccc3)nc3cnc(N4CCNCC4)nc32)cc1,-7.64%,
C[C@@H](C(=O)NCc1ccccn1)[C@@H]1C[C@@]1(C)[C@@H](NC(=O)OCc1ccccc1)c1ccccc1,,10 µM (active)
c1ccc(-c2nc(NCCCn3ccnc3)c3oc4ccccc4c3n2)cc1,,1 µM (active)
CCOC(=O)c1c(-c2ccc(C)o2)csc1NC(=S)NC(=O)N(C)C,,15.8 µM (active)
CCCCCc1nnc(NC(=O)C(=O)OCC)s1,1.6% [at 2.29 µM],
N[C@@H](CSCc1ccccc1)C(=O)O,-6.14% [at 11.4 µM],
COc1ccc2cc3cc(C(=O)Nc4ccc5c(c4)OCO5)oc3nc2c1,,0.355 µM (active)
Cc1ccccc1OCC(O)Cn1c(NCc2ccccc2)nc2c1c(=O)[nH]c(=O)n2C (configuration not stated),,11.2 µM (active)
Cc1ccc(NC2c3ncccc3C(=O)N2Cc2ccc(F)cc2)cc1 (configuration not stated),,4.47 µM (active)
CCOc1cc(CNCCCN2CCOCC2)cc(Br)c1OCC(=O)Nc1cccc(C(F)(F)F)c1,,4.47 µM (active)
CCCCC1CC(/C(C)=N/NC(N)=O)OC1=O (configuration not stated),8.73%,
CCC(C)[C@H](NC(=O)NC1CCN(Cc2ccccc2)CC1)C(=O)OC (some centres not stated),6.5%,
CC(C)NC[C@@H](O)COc1ccccc1-n1cccc1,-14.7%,
COc1ccc(-n2c(=O)c(-c3ccc(Cl)cc3)nc3cnc(N4CCNCC4)nc32)cc1,-1.14%,
Clc1ccc(-c2ccnc(Oc3cc(Cl)ccc3Cl)n2)cc1,-6.59%,
O=C(NCc1cccc(C(F)(F)F)c1)c1cc(Cl)cc(Cl)c1,,14.1 µM (active)
COCCNc1ncnc2ccc(-c3ccc(N(C)C)cc3)cc12,,7.94 µM (active)
Clc1ccccc1-c1cncnc1NCc1cccs1,,0.501 µM (active)

SMILES,"activity, negative = inhibition",AC50
CCn1c2ccccc2c2cc(NC(=O)C(C)Oc3ccc(OC)cc3)ccc21 (configuration not stated),,6.31 µM (active)
CCNC(=O)c1c(NC(C)=O)sc2c1CCCC2,-23%,
Cc1ccc(COc2coc(CO)cc2=O)cc1,-20.6%,
CC(=O)OC[C@@H]1O[C@@H](O/N=C2/C[C@@H](O)[C@@H](O)[C@@H]3[C@@H]4C(=O)N(Cc5ccccc5)C(=O)[C@H]4CC[C@H]23)[C@H](OC(C)=O)[C@H](OC(C)=O)[C@@H]1OC(C)=O,-25% [at 11.4 µM],
O=C(OCc1ccccc1)/C(=C/c1ccc(Cl)cc1)NC(=O)c1ccccc1Cl,,0.178 µM (active)
O=c1[nH]c2cc(Br)cnc2nc1/C=C(\O)c1ccc(F)cc1,,5.01 µM (active)
COc1ccc(C(=O)NCC(c2ccc(F)cc2)N2CCOCC2)cc1S(=O)(=O)N1CCCC1 (configuration not stated),3.78%,
COc1cc(OC)cc(C(=O)NC(=S)Nc2ccc(Cl)c(C(=O)O)c2)c1,-26.3%,
COc1ncc2ncc(=O)n(Cc3ccc(F)cc3)c2n1,,10 µM (active)
CC(=O)C1=NOC(CNC(=O)c2c(-c3ccccc3Cl)noc2C)C1 (configuration not stated),,15.8 µM (active)
COc1ccccc1C(c1nnnn1C(C)(C)C)N1CCCc2ccccc21 (configuration not stated),,10 µM (active)
Cc1ccc(Nc2nc(Cl)nc(N(C)C#N)n2)cc1,,11.2 µM (active)
CCC1(C)Nc2ccccc2C(=O)N1O (configuration not stated),8.28%,
CC(C)CNc1nc(N)[nH]c(=O)c1NC=O,-1.52% [at 11.4 µM],
CSc1nc(NC2CCCC2)c([N+](=O)[O-])c(NC2CCCC2)n1,-23.7%,
Cc1ccc2c(c1)N[C@H](c1ccc(C(=O)O)cc1)c1cccn1-2,,0.0501 µM (active)
FC(F)(F)c1ccccc1-c1nccc(NCc2cccs2)n1,,2 µM (active)
CC(C)C(=O)N[C@H]1CCCN1C(=O)/C=C\c1ccccc1,-20.7% [at 11.4 µM],
O=c1c(-c2cccc(Cl)c2)nc2cncnc2n1Cc1ccccc1,-22.5%,
COc1ccc(CC(=O)Nc2ccc(-c3nnc(-c4ccccc4)o3)cc2)cc1,7.9%,
COc1ccc(O[C@H]2C=C[C@@H](c3ccccc3)O[C@H]2CO/N=C(/C)CCC(=O)OC[C@@H]2O[C@H](c3ccccc3)C=C[C@@H]2Oc2ccc(OC)cc2)cc1,,3.98 µM (active)
COCCNc1ccnc(-c2ccccc2C(F)(F)F)n1,-8.14%,
COc1ccc(O[C@H]2C=C[C@@H](c3ccccc3)O[C@H]2COC(=O)CC/C(C)=N\O[C@@H](C)CN2CCCCc3nc(C)c(C)cc32)cc1,,3.98 µM (active)

SMILES,"activity, negative = inhibition",AC50
COc1ccc(CNc2ccnc(-c3cccc(NS(C)(=O)=O)c3)n2)c(OC)c1,,3.98 µM (active)
Cc1ccc(S(=O)(=O)NC(=O)c2cccn2C)cc1,20.6%,
Cc1cc(Oc2ccccc2)nc(NCc2ccccc2)n1,7.15% [at 11.4 µM],
CO/N=C\[C@@H](OC)[C@H](C)/C=C\CC(=O)OC,-11.6% [at 11.4 µM],
Cc1cc(C)nc(NN2C(=O)/C(=C/c3ccccc3)SC2=S)n1,-9.13%,
CCN1CCC[C@H]1CNC(=O)c1c(OC)ccc(Br)c1OC,,inactive
O=C(NC(=S)Nc1ccc(Br)cn1)c1cncc(Br)c1,-24.4% [at 2.29 µM],
Cc1cc(N=Cc2c(CO)cnc(C)c2O)c(N=Cc2c(CO)cnc(C)c2O)cc1C.[Zn],-6.9% [at 11.4 µM],
COC(=O)C/C=C\[C@@H](C)[C@@H](/C=N\O[C@@H](C)c1cn([C@H]2COC[C@H]2O)nn1)OC,-29.8% [at 11.4 µM],
CN[C@@H]1NC(=O)c2ccccc2N1Cc1ccc(F)cc1,-12.4% [at 11.4 µM],
CC1=NN(c2ccc(S(=O)(=O)O)cc2)C(=O)/C1=C\c1ccc(Cl)cc1,2.74% [at 11.4 µM],
c1ccc2sc(N3CCN(Cc4ccc5c(c4)OCO5)CC3)nc2c1,,0.631 µM (active)
CCOc1ccc(-n2c(N)c(C(=O)NCc3cccnc3)sc2=S)cc1,,2 µM (active)
CN1CCN(c2ccc([N+](=O)[O-])cc2NC(=O)c2ccccc2Cl)CC1,13%,
COc1ccc2c(c1)CCCC21NC(=O)N(CC(N)=O)C1=O (configuration not stated),-13.8%,
Cc1ccc(C(=O)NNC(=O)C2CCCN(c3ncccn3)C2)cc1 (configuration not stated),-25.4%,
O=C(O)Cc1cc(Cl)ccc1O,-2.24% [at 11.4 µM],
Cc1ccc(S(=O)(=O)N(C)c2cc(S(=O)(=O)N3CCC(C)CC3)c(C)cc2C)cc1,,2.51 µM (active)
NCCCC(=O)O,-1.16%,
COc1cc2c(cc1OC)C(C(=O)N1CCN(c3ccccn3)CC1)C(c1cccs1)N(C)C2=O (configuration not stated),,4.47 µM (active)
COc1ccc(/C=C(\C#N)C(N)=O)c(OC)c1,,2.51 µM (active)
O=C(c1sc2ccccc2c1Cl)N1CCN(c2ccc(F)cc2)CC1,,14.1 µM (active)
S=C(NCc1ccco1)N1CCN(Cc2ccco2)CC1,-5.09% [at 2.29 µM],

SMILES,"activity, negative = inhibition",AC50
Cc1ccc(C)c(N/C(N)=N/c2nc(C)cc(C)n2)c1,-18.9%,
COCCn1c(=O)c(-c2ccc(OC)cc2)nc2cnc(OC)nc21,,15.8 µM (active)
O=C(Cn1ccc(=O)[nH]c1=O)Nc1ccc(C(=O)O)c(O)c1,-4.95% [at 11.4 µM],
O=c1c(-c2ccc(Cl)cc2)nc2cnc(N3CCOCC3)nc2n1C1CC1,-0.899%,
CN1CCN(CCCNC(=O)C2CCN(c3nnc(-n4cccc4)s3)CC2)CC1,-16%,
COc1ccc(O[C@H]2C=C[C@@H](c3ccccc3)O[C@H]2COC(=O)CC/C(C)=N\O[C@@H](C)c2cc(-c3c(C)cc(C)cc3C)no2)cc1,,3.16 µM (active)
FC(F)(F)c1ccccc1-c1cc(NCCN2CCOCC2)ncn1,28%,
CC(=O)COc1ccc2c(C)c(C)c(=O)oc2c1,-1.64% [at 2.29 µM],
C/C(=N/O)[C@@H]1C[C@H](CC(=O)O)C1(C)C,-25.4% [at 11.4 µM],
NCC[C@H]1CCC[C@H](CCN)N1,0.169%,
CCOC(=O)c1ccc(Cl)c(NC(=O)c2ccc(-c3ccccc3)cc2)c1,6.61% [at 11.4 µM],
O=C(O)C(=O)/C=C(\O)c1ccc(Br)cc1,-7.81% [at 11.4 µM],
COc1ccc(-n2nnnc2/C=C\Nc2ccccc2C(=O)c2ccccc2)cc1,19.1%,
Cc1ccc2nc(N/N=C/c3ccccc3C#N)nc(-c3ccccc3)c2c1,,7.94 µM (active)
COC(=O)[C@@]1(Cc2ccccc2)[C@H]2c3cc(C(=O)N(C)C)n(Cc4c(CO)[nH]cc(C)c4=O)c3C[C@H]2CN1C(=O)c1ccccc1,,1.58 µM (active)
CCCCCCCCCCCCCCSCC(=O)O,0.973%,
COc1ccc(CNc2ncncc2-c2cccc(C#N)c2)c(OC)c1,,0.316 µM (active)
O=C(O)c1nn(-c2ccccc2)nc1-c1nn(-c2ccccc2)nc1C(=O)O,11.6%,
Nc1nc(N)nc(CCCc2nc(N)nc(N)n2)n1,-12.5% [at 11.4 µM],
Cc1cccc(N2CCN(C(=O)CSCc3c(C)noc3C)CC2)c1C,,3.98 µM (active)
CCCCCCCCCCCCCCC/C=C\[C@H](O)[C@@H](NC(=O)CCCCCCCCCCCCC)OC (tested in a mixture with another compound),15.6%,
O=c1oc2cc(Oc3ccc(C(F)(F)F)cc3[N+](=O)[O-])ccc2c2c1CCCC2,-23.2%,
c1cncc(-c2cncnc2NCc2cccs2)c1,,2 µM (active)
